# In the supplement of paper PMC7801607:
# System: Plasmodium berghei ANKA liver stage in HepG2-A16-CD81
# Test: % inhibition of liver stage parasite viability (luciferase); higher = more inhibition
# Details: 5 µM; 48 h
# Procedure: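 Single-concentration screen of the MMV Pandemic Response Box. P. falciparum NF54 asexual blood stages: pLDH assay, 72 h at 37 °C, 2 and 20 µM, n=2. Stage IV/V gametocytes (NF54): luciferase reporter (NF54-Pfs16-GFP-Luc, 48 h), ATP bioluminescence (24 h) and PrestoBlue (48 h) at 1 and 5 µM, n=1. P. berghei liver stage (luciferase in HepG2-A16-CD81, 48 h post infection) at 5 µM, n=4. All normalised to DMSO and kill controls as % inhibition.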
row,SMILES,% inhibition of liver stage parasite viability [%]
1,CCOC(=O)Nc1cc(NC(C)CC(C)CN(CC)CC)c2nc(-c3ccccc3)c(-c3ccccc3)nc2n1 (stereo not given),55.5
2,CN(O)C(=O)c1cc2c(CN3CCC[C@H]3C(N)=O)cn(Cc3ccc(F)cc3)c2cn1,24.6
3,N#C/C(=C1/SC[C@H](c2ccc(Cl)cc2Cl)S1)n1ccnc1,24
4,FC(F)(F)Oc1ccc(Nc2ccc3cccc(Cl)c3n2)cc1,18
5,Cc1cc(-c2ccccc2)c(C(=O)C(=O)Nc2ccc(N3CCN(c4ncc(F)cn4)CC3)cc2)n1C,58.8
6,O=C(O)c1ccc(-n2nc(-c3ccccc3O)nc2-c2ccccc2O)cc1,18.6
7,O=C(O)c1cc(-c2ccccc2)nc2ccccc12,38.5
8,O=S(=O)(NCB(O)O)c1ccc(-c2nnn[nH]2)cc1C(F)(F)F,29.3
9,[N-]=[N+]=N[C@H]1C[C@H](n2ccc(=O)[nH]c2=O)O[C@@H]1CO,-3.95
10,O=c1ccc2ncc(=O)n3c2n1CC3CN1CCC(NCc2cc3c(cn2)OCCC3)CC1 (stereo not given),23.7
11,O=C(Nc1ccc(F)cc1)c1nn(-c2ccccc2)c(=O)cc1Cl,3.89
12,OC[C@@H]1CC[C@H](n2cnc3c(O)ncnc32)O1,18.8
13,CCC(C)n1ncn(-c2ccc(N3CCN(c4ccc(OCC5COC(Cn6cncn6)(c6ccc(Cl)cc6Cl)O5)cc4)CC3)cc2)c1=O (stereo not given),46.4
14,Cc1c(N)cccc1Cn1ccc(OCCc2cccs2)cc1=O,17
15,CCCC1(C2CC2)c2cc(Cl)ccc2NC(=O)N1C (stereo not given),-13.9
16,COc1c(NC(=O)[C@H]2CC[C@@H](COc3ccc([N+](=O)[O-])cc3)CC2)c(F)cc2c(=O)c(C(=O)O)cn(C3CC3)c12,46.8
17,COc1ccc2cc3[n+](cc2c1OCCN(CCn1cncn1)Cc1ccc(F)cc1F)CCc1cc2c(cc1-3)OCO2,2.84
18,c1ccc(-c2nnc3c4ccccc4c(N4CCNCC4)nn23)cc1,7.03
19,C/C(=N\NC(=O)C1CC1c1ccccc1)c1ccc(NC(=O)c2ccco2)cc1 (stereo not given),13.7
20,COCCn1cnc2c(=O)[nH]c(Nc3ccccc3)nc21,7.54

row,SMILES,% inhibition of liver stage parasite viability [%]
1,Cc1cccc(C)c1C(=O)Nc1nc(-c2ccccn2)cc2ccccc12,73.3
2,CO/N=C(\C(=O)N[C@@H]1C(=O)N2C(C(=O)OCOC(=O)C(C)(C)C)=C(/C=C\c3scnc3C)CS[C@H]12)c1csc(N)n1,34
3,COc1c(F)c(F)cc2c(=O)c(C(=O)O)cn(C3CC3)c12,15.1
4,COc1cc(Cc2cnc(N)nc2N)c2c(c1OC)OC(C1CC1)C=C2 (stereo not given),56.5
5,CN(C)CCCNC(=O)c1ccc(-c2cc(O)c3ncccc3c2)cc1,24.5
6,Cc1nc(Nc2ccc(F)cc2)nc(N2CCc3ccccc3C2C)c1C (stereo not given),52.5
7,OB1OCc2c1ccc(Cl)c2F,7.88
8,COc1ccc(C(C)(C)C)cc1NC(=O)C(=O)c1ccc(OCCN2CCOCC2)c2ccccc12,15.1
9,Cc1cc(C2CCCCC2)n(O)c(=O)c1,14.2
10,Clc1ccc(Cn2c(CN3CCCC3)nc3ccccc32)cc1,22.9
11,Oc1c(C(Nc2nc3ccccc3s2)c2ccc(OC(F)F)cc2)ccc2cccnc12 (stereo not given),52.7
12,C[Si]1(C)CCN(Cc2cc(-c3ccc(Cl)cc3)n(-c3ccc(Cl)cc3)n2)CC1,33.3
13,c1cnc(NCc2ccc(CNc3ncccn3)cc2)nc1,25.6
14,CCc1nc(N)nc(N)c1C#CC(C)c1cc(OC)cc(-c2ccncc2)c1 (stereo not given),70.2
15,CCC(C)(C)c1ccc(CC(C)CN2C[C@@H](C)O[C@@H](C)C2)cc1 (stereo not given in full),40.5
16,CN(C/C=C/C#CC(C)(C)C)Cc1cccc2ccccc12,29.1
17,C[C@@H](c1nc(-c2ccc(C#N)cc2)cs1)[C@](O)(Cn1cncn1)c1ccc(F)cc1F,-4.98
18,CCNC(=O)Nc1cn2c(-c3ncc(CC)cn3)cc(-c3cccnc3)cc2n1,4.97
19,CCOc1ccc(/C=N/NC(=O)C2CC2c2ccc(C(C)(C)C)cc2)cc1OCC (stereo not given),11.3
20,CC1(C)[C@H](C(=O)O)N2C(=O)C[C@H]2S1(=O)=O,20.3
